Compound activity from PubChem BioAssay.
Compounds with a hit are over-represented: about 2.4% of the library has one in this group of screens.
HSP90 inh – HSP90 inhibitors, primary screen, cell lysate, luminescence | Heat shock protein HSP 90 (rabbit reticulocyte lysate; luciferase refolding) | 0.91% of 290,000 active | Rabbit reticulocyte lysate, luciferase refolding luminescence, 3 h | inhibition, % at 5.6 µM;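 active = inhibition above the screen-wide mean plus 3 SD, computed separately per campaign, cut at about 16% in these data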;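 note: inhibitors lower the luminescence because luciferase stays unfolded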
PPC-1+TRAIL kill – compounds killing PPC-1 cancer cells with TRAIL present, primary screen, TRAIL potentiator project, ATPLite luminescence, uHTS; PPC-1 cells + TRAIL, ATPLite viability luminescence; cell killing (% activity), % at 4 µM or 5 µM; 0.41% of 220,000 active; AID 1443, 2008;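 active = cell killing above 50% in the first pass at 4 µM, then a duplicate retest at 5 µM averaging 50% or more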
HSF1 inh – HSF1 inhibitors in luciferase reporter cells, primary screen, cell-based, NIH3T3, luminescence; NIH3T3-HGL HSE-luciferase, MG132-induced, luminescence 8 h; stronger effect = lower value; activity change, negative = inhibition, % at 7.5 µM (by protocol); 0.77% of 300,000 active; AID 2098, 2009;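 active = more than half of replicate wells show activity change below -50%, luminescence cut by over half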;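 note: luciferase reports HSF-1 transcriptional activity via heat shock element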
TRAIL sens C8 – viability loss with TRAIL in NB7+C8 cells, primary screen, TRAIL sensitizer project, cell-based, ATPlite luminescence; inhibition (viability loss, TRAIL sensitization), % at 10 µM; 1% of 360,000 active; AID 624354, 2012;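 active = compounds causing at least 50% loss of cell viability in the single-dose screen, relative to plate controls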
STAT3 blocker – IL-6 driven STAT3 reporter inhibitors, primary screen, U3A cells, luciferase, luminescence, MLSCN library | IL-6 STAT3-luciferase reporter; host cell line lacks STAT1 | inhibition, % at 5.5 µM | 0.89% of 190,000 active;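 active = inhibition above the mean inhibition across all screened compounds plus 3 SD, cut at about 44% in these data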
STAT1 blocker – STAT1 signaling inhibitors, primary screen, cell-based, HTS, luciferase reporter. NIH 3T3 STAT1-luciferase reporter, IFN-gamma, luminescence. inhibition, % at 5.5 µM. 0.35% of 200,000 active. AID 920, 2007;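 active = inhibition above a set limit, the mean inhibition across all tested compounds plus 3 SD, cut at about 34% in these data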
PPC1 cytotox – cytotoxicity in PPC-1 cells, confirmation, cytotoxicity control for TRAIL apoptosis potentiator project, cell-based, ATP content luminescence. 50% of 1,200 active. shares compounds with PPC-1+TRAIL kill. AID 1447, 2008. cytotoxicity, % at 5 µM. PPC-1 viability, ATPlite luminescence, overnight;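 active = reconfirmed compounds whose average cytotoxicity reaches 50% or more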
HSP90 inh confirm – HSP90 inhibitors, confirmation, cell lysate, luminescence | shares compounds with HSP90 inh | inhibition, % at 5.9 µM | 64% of 2,300 active | rabbit reticulocyte lysate, luciferase refolding luminescence, 3 h; in the data active = inhibition above about 18%
FLuc counter – firefly luciferase inhibitors, HSP90 counter-screen, confirmation, artefact control for HSP90 inhibitor project, biochemical, luminescence, triplicate | shares compounds with HSP90 inh | purified native firefly luciferase | inhibition, % at 5.9 µM | 48% of 2,300 active | AID 1847, 2009;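 active = inhibition above the mean inhibition of all tested sample wells plus 3 SD, cut at about 10% in these data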
Target sequence (P08659 whole entry, looked up): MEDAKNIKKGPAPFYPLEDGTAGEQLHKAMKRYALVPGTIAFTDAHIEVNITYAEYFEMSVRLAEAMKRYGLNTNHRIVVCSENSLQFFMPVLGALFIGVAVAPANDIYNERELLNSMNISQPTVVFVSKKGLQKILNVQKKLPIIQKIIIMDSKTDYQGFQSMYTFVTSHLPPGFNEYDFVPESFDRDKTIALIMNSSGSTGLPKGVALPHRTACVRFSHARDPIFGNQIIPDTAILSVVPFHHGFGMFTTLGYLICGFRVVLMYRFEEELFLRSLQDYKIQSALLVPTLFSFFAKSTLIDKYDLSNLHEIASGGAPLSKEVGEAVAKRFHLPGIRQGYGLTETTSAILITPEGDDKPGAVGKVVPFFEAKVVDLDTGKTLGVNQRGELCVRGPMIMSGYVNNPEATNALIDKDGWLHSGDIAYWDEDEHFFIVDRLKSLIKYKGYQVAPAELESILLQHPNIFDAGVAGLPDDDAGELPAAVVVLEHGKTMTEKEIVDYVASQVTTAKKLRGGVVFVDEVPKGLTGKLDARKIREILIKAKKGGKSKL
Numbers stand for hits; – = inactive; · = no result shown.

SMILES	HSP90 inh	PPC-1+TRAIL kill	HSF1 inh	TRAIL sens C8	STAT3 blocker	STAT1 blocker	PPC1 cytotox	HSP90 inh confirm	FLuc counter
COc1cccc(-n2cc(CN(C)Cc3nc(Cc4cccc(F)c4)no3)cn2)c1	–	–	–	–	–	–	·	·	·
COC(=O)c1ccccc1NC(=O)CSc1nc(C)cc(C)n1	–	–	–	–	–	–	·	·	·
Cc1csc(NC(=O)c2cc3c(s2)CCCCC3)n1	60.6	84.8	–	91.5	96.6	67.8	82.1	78.9	77.2
O=C1CC(N2CCN(c3ccc(F)cc3)CC2)C(=O)N1Cc1ccc(N2CCCC2=O)cc1 (stereo not given)	–	–	–	–	–	–	–	·	·
CN(C)c1ccc(CNC(=O)C2(C)Cc3c(-c4cccc(C(F)(F)F)c4)ccnc3O2)cc1 (stereo not given)	·	·	·	–	·	·	·	·	·
Nc1ccc(-c2nc3cc(N)ccc3s2)cc1	25.0	–	·	60.1	–	–	54.0	47.2	38.8
Cc1ccc2nc(-c3ccc(N)cc3)sc2c1	49.7	80.8	–	83.5	·	·	81.6	69.0	66.4
c1ccc(-n2ncc3c(N4CCCCC4)ncnc32)cc1	56.1	80.0	–	86.0	96.3	65.7	78.7	79.7	73.7
Cc1ccc(-n2[nH]c(=O)c(-c3ccccn3)c2C)cc1	69.6	–	–	60.7	87.8	76.2	50.9	81.3	75.7
Cc1ccc(CNc2nc3ccccc3s2)s1	35.9	74.5	–	78.3	75.0	50.5	74.7	67.9	61.1
COCCN(CCOC)Cc1cc(=O)oc2cc(C)c(C)cc12	·	·	·	–	·	·	·	·	·
CC(C)(C)OC(=O)NCCCC[C@H](NC(=O)c1[nH]cnc1C(=O)Nc1ccc(Cl)cc1)C(=O)OC(C)(C)C	·	–	–	–	·	·	·	·	·
O=C(Nc1nc2ccccc2[nH]1)c1ccccc1F	84.2	77.2	-74.6	89.7	100.7	77.7	79.3	94.6	88.0
CC1CCCN(c2ccc3nc4ccccc4c(=O)n3n2)C1 (stereo not given)	35.7	82.8	–	77.5	76.1	51.3	82.9	59.8	37.9
CCOc1ccc(OCC(=O)Nc2nccs2)cc1	54.0	–	–	65.6	95.3	60.7	51.5	77.3	69.8
O=C1Nc2ccccc2-n2nnnc2C1N1CCN(c2ccc(C(F)(F)F)cc2[N+](=O)[O-])CC1 (stereo not given)	·	·	·	–	·	·	·	·	·
Cc1nc2sc(-c3ccccc3)cc2c(=O)n1N	19.3	–	–	60.3	·	·	–	77.2	65.8
Nc1ccc2nc(-c3ccccc3)sc2c1	36.9	68.5	–	76.0	63.8	42.4	68.3	72.2	67.7
COc1ccc(-c2nc(C)c(C(C)=O)n2O)cc1	–	–	–	–	–	–	·	·	·
O=C(/C=C/c1cccs1)c1ccc(N2CCOCC2)cc1	31.3	63.5	–	76.2	–	–	65.3	58.4	68.6
CCOc1ccc(-n2c(SC)nc3c(c2=O)SCC3)cc1	–	–	–	–	–	–	–	·	·
COc1cccc(O)c1CN1CCC(C(=O)Nc2ccc(Oc3cccnc3)cc2)CC1	–	·	–	–	·	·	·	·	·
O=C(Nc1ccccc1)Nc1ccc2ccccc2c1	–	–	–	–	·	·	·	·	·
CC(=O)Nc1cc2c(cc1Cl)-c1ccccc1C2O (stereo not given)	·	·	·	–	·	·	·	·	·
CCOC(=O)N1CCN(S(=O)(=O)N2CCCC(C(=O)NCCc3ccc(C)cc3)C2)CC1 (stereo not given)	–	·	–	–	·	·	·	·	·
